# Laboratory results from PubChem BioAssay (NCATS).
# Inconclusive results are not listed. Entries that show only a call come without a potency. Active and inactive are the calls of the source. The call rests on the fitted dose curve; in most records, active means well fitted inhibition curve with a large enough effect; inconclusive means small, poorly fitted or top-dose-only effect; inactive means flat fitted curve, though single readings scatter. Non-standard residues stand in square brackets, D forms with d. Residues, ends and D or L forms follow the SMILES beside them. *: point of attachment. Sta = CC(C)C[C@H](N)[C@@H](O)CC(=O)O; Isovaleryl = CC(C)CC(=O)*
# Target: Calcium and integrin-binding protein 1 (Homo sapiens) (UniProt Q99828)
# Sequence (Q99828 whole entry, looked up): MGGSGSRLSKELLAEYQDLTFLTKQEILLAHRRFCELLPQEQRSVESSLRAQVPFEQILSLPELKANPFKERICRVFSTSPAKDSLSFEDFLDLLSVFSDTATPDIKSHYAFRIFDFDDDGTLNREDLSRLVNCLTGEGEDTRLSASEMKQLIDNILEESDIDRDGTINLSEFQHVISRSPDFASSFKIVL
# Experiment: Primary qHTS for Identification of Calcium Integrin Binding Protein 1 (CIB1) Competitor (AID 1508620);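 further: GST tagged CIB1 binding a fluorescein labelled alphaIIb integrin peptide tracer; top concentration of the series differs between compounds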
# Settings: CIB1-GST / FITC-alphaIIb peptide fluorescence polarization; series mostly up to 57.7 µM; activity change, negative = inhibition: at the top concentration
# Text: Assay Provider: Ulhas P. Naik, PhD Sidney Kimmel Medical College Thomas Jefferson University, Philadelphia, PA Primary function of platelets is to maintain hemostasis. At the site of vascular injury, platelets adhere to adhesive proteins such as collagen and von Willebrand factor. Adherent platelets are activated and generate soluble platelet agonists such as thrombin, ADP and thromboxane A2. Following exposure of circulating platelets to these agonists, results in platelet shape change, granule secretion and activation of platelet integrin alphaIIb-beta3. Ligand binding to activated integrin alphaIIb-beta3 triggers outside-in signaling, leading to platelet aggregation, stabilization of platelet plug, and clot retraction. Upon atherosclerotic plaque rupture also causes platelet plug formation, which underlies a number of cardiovascular diseases such as myocardial infraction and stroke. A number of anti-platelet drugs such as aspirin, clopidogrel, prasugrel, vorapaxar, and eptifibatide are currently available to prevent the thrombotic complications. However, these anti-platelet agents have several limitations including inherent variability in individual responses, developing resistance, and serious bleeding side effects. For these reasons they are not suitable for long-term protection. Based on the experiences with current anti-platelet drugs, it appears that the most useful therapeutic approach is to intersect the secondary responses such as integrin outside-in signaling or recruitment of platelets by TxA2 and secreted ADP. Compounds, which can largely preserve the primary hemostatic function of platelets but inhibit secondary response will be most desired therapeutic agents for treatment of cardiovascular disease. CIB1 is a calcium integrin binding protein, which specifically interact with the alphaIIb subunit of integrin alphaIIb-beta3. Binding of CIB1 to alphaIIb regulates the outside-in signaling in platelets, which is needed for thrombus stabilization and thrombus growth. […] Therefore, we propose that discovery of a small molecule that can prevent the association of CIB1 and alphaIIb-beta3 will be a potential anti-platelet agent that can block the thrombus formation without undue effect on hemostasis. Reference: [1] Naik MU, Nigam A, Manrai P, et al. CIB1 deficiency results in impaired thrombosis: the potential role of CIB1 in outside-in signaling through integrin alpha IIb beta 3. J Thromb Haemost.
# PROTOCOL TABLES SEQUENCE No. (1, 2, 3, etc.); […] (e.g., Cells, Incubation, Reagent, etc.); VALUE and DESCRIPTION. 1; Reagent; 3 uL; Protein or buffer (4/3x) 2; Compound; 46 nL; Control inhibitor / compound library 3; Time; 15 min; Room temperature incubation 4; Reagent; 1 uL; Fluorescent labeled peptide (4x) 5; Time; 1000 rpm; Centrifuge 6; Time; 15 min; Room temperature incubation 7; Detection; Ex 480/ Em 540; ViewLux Fluorescence Read NOTES (numbers refer to sequence above) 1; Protein Mixture: C1B1-GST (final concentrations of 1 uM). […] 3; Room temperature incubation. 4; Fluorescent Labeled Peptide: FITC-aIIb (final concentration of 100 nM). Sequence of alphaIIb peptide: Acetyl-[…]-FITC (purity is 95.83%). 5; Centrifuge 1000 rpm (164 g) for 15 seconds. 6; Room temperature incubation. 7; ViewLux Fluorescent Polization Read: excitation = 480(20) / emission = 540(25) S and P; FITC Dichroic mirror.
Structure (SMILES),Potency,"activity change, negative = inhibition"
O=C(c1ccccc1)c1ccc2n1CCC2C(=O)O (stereo not given),inactive,
COC(=O)C1=C(C)NC(C)=C(C(=O)OC(C)C)C1c1cccc2nonc12 (stereo not given),inactive,
NCCCCNCCCN,,-1% (inactive)
COc1ccc(C2(C#N)CCC(C(=O)O)CC2)cc1OC1CCCC1 (stereo not given),inactive,
CCOc1cc(CC(=O)N[C@@H](CC(C)C)c2ccccc2N2CCCCC2)ccc1C(=O)O,,-9.01% (inactive)
CC(C)[C@H](N)C(=O)OCCOCn1cnc2c(=O)[nH]c(N)nc21,inactive,
Nc1ccc(S(N)(=O)=O)cc1,inactive,
CCC1=C(C)CN(C(=O)NCCc2ccc(S(=O)(=O)NC(=O)NC3CCC(C)CC3)cc2)C1=O (stereo not given),inactive,
O=C(NOCC1CC1)c1ccc(F)c(F)c1Nc1ccc(I)cc1Cl,inactive,
CC1(C)CCC(C)(C)c2cc(NC(=O)c3ccc(C(=O)O)cc3)ccc21,inactive,
CC(=O)N1CCN(c2ccc(OC[C@H]3CO[C@](Cn4ccnc4)(c4ccc(Cl)cc4Cl)O3)cc2)CC1,,-5.48% (inactive)
Cc1nc2n(c(=O)c1CCN1CCC(c3noc4cc(F)ccc34)CC1)CCCC2,inactive,
C=CCc1cc(OC)c(O)c(C(=O)NCCO)c1,inactive,
CC(C)CC(=O)N[C@H](C(=O)N[C@H](C(=O)N[C@@H](CC(C)C)[C@@H](O)CC(=O)N[C@@H](C)C(=O)N[C@@H](CC(C)C)[C@@H](O)CC(=O)O)C(C)C)C(C)C (Isovaleryl-VV[Sta]A[Sta]-OH),,3.42% [at 114 µM] (inactive)
COc1cc(OC)c(C(=O)CCCN2CCCC2)c(OC)c1,inactive,
CN(C)CCCC1(c2ccc(F)cc2)OCc2cc(C#N)ccc21 (stereo not given),inactive,
CC1Cc2ccccc2N1NC(=O)c1ccc(Cl)c(S(N)(=O)=O)c1 (stereo not given),inactive,
N=C(N)c1ccc2cc(OC(=O)c3ccc(N=C(N)N)cc3)ccc2c1,inactive,
COCCCN1CCC(NC(=O)c2cc(Cl)c(N)c3c2OCC3)CC1,inactive,
CC(C)Oc1ccc2c(=O)c(-c3ccccc3)coc2c1,inactive,

Structure (SMILES),Potency,"activity change, negative = inhibition"
CN(C)C(=O)COC(=O)Cc1ccc(OC(=O)c2ccc(N=C(N)N)cc2)cc1,inactive,
Cc1ccc(C)c(OCCCC(C)(C)C(=O)O)c1,inactive,
CC(=O)O[C@H]1C(=O)[C@@]2(C)C([C@H](OC(=O)c3ccccc3)[C@]3(O)C[C@H](OC(=O)[C@H](O)[C@@H](NC(=O)c4ccccc4)c4ccccc4)C(C)=C1C3(C)C)[C@]1(OC(C)=O)CO[C@@H]1C[C@@H]2O (stereo not given in full),inactive,
COc1c(O)cc2c(c1O)[C@@H]1O[C@H](CO)[C@@H](O)[C@H](O)[C@H]1OC2=O,inactive,
Cc1cc(=O)c2c(O)c3c(O)cc(=O)c4c3c3c(cc(O)c1c23)C(C)(C)C=4O,inactive,
CCC[C@@H]1C[C@@H](C(=O)N[C@@H]([C@H]2O[C@H](SC)[C@H](O)[C@@H](O)[C@H]2O)[C@@H](C)O)N(C)C1,inactive,
COc1cc2c(cc1OC)C1CC(=O)C(CC(C)C)CN1CC2 (stereo not given),,-3.74% (inactive)
O=C(O)c1cccnc1Nc1cccc(C(F)(F)F)c1,inactive,
Clc1ccc(C(Cn2ccnc2)OCc2c(Cl)cccc2Cl)c(Cl)c1 (stereo not given),inactive,
Clc1ccc2c(N3CCN(CCCN4CCN(c5ccnc6cc(Cl)ccc56)CC4)CC3)ccnc2c1,,2.49% [at 30.2 µM] (inactive)
CC1=C(C)C(=O)C(C(CCCCCC(=O)O)c2ccccc2)=C(C)C1=O (stereo not given),inactive,
CCCCc1ccc2nc(NC(=O)OC)[nH]c2c1,inactive,
Oc1ccc(OCc2ccccc2)cc1,inactive,
O=c1c(O)c(-c2ccc(O)cc2O)oc2cc(O)cc(O)c12,,-10.1% (inactive)
Clc1ccc(C(Cn2ccnc2)OCc2ccsc2Cl)c(Cl)c1 (stereo not given),inactive,
Nc1nc(OCc2ccccc2)c2[nH]cnc2n1,,-7.23% (inactive)
CCOC(=O)C1=C[C@@H](OC(CC)CC)[C@H](NC(C)=O)[C@@H](N)C1,,5.6% (inactive)
CN(c1nccc(=O)[nH]1)C1CCN(c2nc3ccccc3n2Cc2ccc(F)cc2)CC1,inactive,
CC(C)c1ccc2oc3nc(N)c(C(=O)O)cc3c(=O)c2c1,inactive,
NC(=O)Cc1cccc(C(=O)c2ccccc2)c1N,inactive,
